Data as given in PubChem BioAssay AID2331 (The Scripps Research Institute Molecular Screening Center, 2010).
This is one part of the list. Unmarked numbers belong to inactive results. Active and inactive are the calls of the source. Rule as the data show it: active = inhibition above about 9.5%; inactive = the rest.

Target: Serine/threonine-protein phosphatase 5 (Homo sapiens) (UniProt P53041)
Assay: PP5 phosphatase inhibitors, confirmation, biochemical, fluorescence, human (AID 2331)
Conditions: Purified PP5, fluorogenic phosphatase substrate, at 6.7 µM, stronger effect = higher value

Sequence of Serine/threonine-protein phosphatase 5 (Homo sapiens) (P53041 whole entry, looked up): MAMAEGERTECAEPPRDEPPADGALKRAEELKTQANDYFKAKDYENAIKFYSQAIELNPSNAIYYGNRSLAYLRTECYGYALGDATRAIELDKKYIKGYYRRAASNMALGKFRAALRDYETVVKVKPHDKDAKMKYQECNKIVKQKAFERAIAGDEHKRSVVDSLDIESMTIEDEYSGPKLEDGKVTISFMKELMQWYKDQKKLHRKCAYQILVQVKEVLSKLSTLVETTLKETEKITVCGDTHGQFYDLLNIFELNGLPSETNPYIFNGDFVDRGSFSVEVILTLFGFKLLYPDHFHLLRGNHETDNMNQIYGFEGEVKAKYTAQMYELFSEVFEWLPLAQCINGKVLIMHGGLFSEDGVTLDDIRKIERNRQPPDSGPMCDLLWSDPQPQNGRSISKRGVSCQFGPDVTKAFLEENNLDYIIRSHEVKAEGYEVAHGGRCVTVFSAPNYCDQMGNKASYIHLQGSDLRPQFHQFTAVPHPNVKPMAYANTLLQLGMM

C[C@@]12C(=O)N(c3cccc(Br)c3)C(=O)N1[C@H](c1ccc(Cl)cc1)[C@@H]1C(=O)N(C3CCCCC3)C(=O)[C@@H]12 showed an inhibition of 7.67%.

O=c1ccc2c(-c3ccccc3S(=O)(=O)O)c3ccc(O)c(O)c3oc-2c1O gave an inhibition of 3.55%.

For O=C(O)c1n[nH]nc1-c1ccccc1, the inhibition was 41.3% (active).

With CNC(=S)NNC(=O)c1oc2nc(-c3ccccc3)cc(-c3ccco3)c2c1N the inhibition was -5.36%.

With CCN1CCN(CCNC(=O)c2ccc(/C=C3/Sc4ccccc4N(Cc4cccc(C)c4)C3=O)cc2)CC1 the inhibition was 1.06%.

Cc1nc(NC(CC(C)C)C(=O)O)c2nc(C)oc2n1 (stereo not drawn) gave an inhibition of -2.93%.

Molecule O=[N+]([O-])c1cccc2ncccc12 has an inhibition of -1.87%.

With COCCN1C=C2C(=O)C(C)(OC(=O)C3CCCC3)C(=O)C=C2C=C1c1ccsc1 (stereo not drawn) the inhibition was 43.5% (active).

CN(c1ccccc1)S(=O)(=O)c1ccc(NC(=O)COc2ccccc2)cc1 was tested, and the inhibition was 1.21%.

With Cc1sc(NC(=O)C2C3CCC(O3)C2C(=O)O)c(C(=O)OC(C)C)c1-c1ccc(Cl)cc1 (stereo not drawn) the inhibition was 3.03%.

Molecule Cc1nnc(SCc2nc3ccccc3nc2C)s1 has an inhibition of -2.92%.

In the case of COc1cc(C(F)(F)F)c(C(=O)N(C)c2ccc(Cl)cc2)cn1, the inhibition is reported as -0.02%.

N#Cc1c(N2CCCCC2)nc(N)c2c(N)nc(SCC(=O)O)cc12 was tested, and the inhibition was 36.8% (active).

Work on COc1ccc(OC)c(C(=O)c2ccc(C(=O)O)cc2)c1 yielded an inhibition of -7.99%.

CN(C)c1nc(N)nc(CSc2nnnn2-c2cccc3ccccc23)n1 showed an inhibition of -0.03%.

With O=C(C1=C[C@H](c2ccc(C(F)(F)F)cc2)C[C@H](OCc2ccc(CO)cc2)O1)N1CCN(Cc2ccccc2)CC1 the inhibition was 3.97%.

CCOC(=O)Nc1ccc2c(c1)N(C(=O)CN1CCN3CCCC3C1)c1ccccc1CC2 (stereo not drawn) gave an inhibition of -4.11%.

Work on COc1cc(/C=C2/SC(=S)N(Cc3ccccc3)C2=O)cc(OC)c1O yielded an inhibition of 0.02%.
